Results published in PubChem BioAssay AID2380 (Sanford-Burnham Center for Chemical Genomics, 2010).
Screen size: about 330,000 compounds; about 960 (0.29%) were called active.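 The calls were made as follows: active = compounds whose signal lies at least 3.5 SD above the mean of all wells on their plate; inactive = the rest.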 Many of the other results were omitted from the sample, so actives are more common in it than they were.

Experiment: small molecules increasing insulinoma cell replication – ATP luminescence, uHTS, primary screen (AID 2380);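 also: 0% = DMSO-treated cells in low-serum medium and 100% = 10% serum control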
Details: MIN6 cells proliferation, ATPlite luminescence, 48 h; at 10 µM; active compounds read high; 100% = growth in 10% serum; cells starved in 0.2% serum

Compound	proliferation
Cc1ccccc1NC(=S)NNC(=O)c1cccc(Br)c1	13.8% (active)
O=S(=O)(NCc1ccc(Cl)cc1Cl)c1cccs1	-2.31% (inactive)
COC(=O)COc1ccc(S(=O)(=O)N2CCOCC2)cc1	-2.03% (inactive)
COc1ccc(CCn2c(=N)c(C(=O)NCC3CCCO3)cc3c(=O)n4cccc(C)c4nc32)cc1OC (configuration not stated)	-3.69% (inactive)
O=C1NC(c2ccc(-c3ccccc3[N+](=O)[O-])o2)C(C(=O)c2ccc(Cl)cc2)C(O)(C(F)(F)F)N1 (configuration not stated)	-2.76% (inactive)
COc1ccc(-n2nnnc2SCc2nc(N)nc(N3CCOCC3)n2)cc1	-2.85% (inactive)
CC(=O)Nc1ccc(/C(C)=N/NC(=O)CN(c2ccccc2Br)S(C)(=O)=O)cc1	0% (inactive)
Cc1ccccc1CNC(=O)CCC(=O)N1Cc2ccccc2Oc2ncccc21	12.5% (active)
COc1ccc(CN(C(=O)CSc2nnc(-c3ccc(OC)c(OC)c3)o2)c2ccc(F)cc2)cc1	-1.49% (inactive)
O=C(c1ccc2c(c1)C(=O)N(c1ccc(Cl)cc1)C2=O)N1CCN(c2ccccn2)CC1	2.75% (inactive)
CC(C)c1nnc(NC(=O)COC(=O)/C=C/c2ccc([N+](=O)[O-])cc2)s1	0.53% (inactive)
COC(=O)Cn1nc(-c2ccccc2)c2cc(Cl)ccc21	-1.48% (inactive)
CC1=NN(C(=O)CCCc2ccccc2)C(O)(C(F)(F)F)C1 (configuration not stated)	-1.71% (inactive)
O=C(O)c1cc(S(=O)(=O)N(Cc2ccccc2)c2cccc(C(F)(F)F)c2)ccc1Cl	-1% (inactive)
COc1ccc(CN2CCNC(=O)C2CC(=O)NCc2cn[nH]c2-c2ccccc2)c(F)c1 (configuration not stated)	0.21% (inactive)
COC(=O)c1ccc(C(NC(=O)OCc2ccccc2)/C(C)=C/[C@@H](C)C(=O)NCc2ccc(OC)c(OC)c2)cc1 (some centres not stated)	-1.99% (inactive)
CC(NC(=O)C1CCCN(S(=O)(=O)c2ccc(-n3cnnn3)cc2)C1)c1ccc(F)cc1 (configuration not stated)	-0.52% (inactive)
O=C(CC1CCCCC1)NCc1ccc(F)cc1	-3.62% (inactive)
Cc1ccc(-n2c(SCC(=O)N/N=C/C=C/c3ccccc3[N+](=O)[O-])nc3ccccc3c2=O)cc1	-2.84% (inactive)

Compound	proliferation
COC(=O)c1cc(C(=O)NC(C)C2CC3CCC2C3)cc([N+](=O)[O-])c1 (configuration not stated)	0% (inactive)
COCCNc1nc(-c2ccccc2)nc2c1oc1ccccc12	6.28% (active)
CCOC(=O)C1=C(CC)OC(N)=C(C#N)C1c1ccc(F)cc1F (configuration not stated)	9.9% (active)
Cc1ccc(NC(=O)COC(=O)CNC(=O)c2ccc(Cl)cc2Cl)cc1S(=O)(=O)N1CCOCC1	-0.42% (inactive)
Cc1cc(Cl)ccc1NNC(=O)c1snnc1C	-4.18% (inactive)
O=[N+]([O-])c1ccc2c(c1)C(O)n1nc(-c3ccccc3)nc1S2 (configuration not stated)	-0.32% (inactive)
COc1ccc(OC)c(NC(=O)CC(Cc2ccccc2OC)C(=O)O)c1 (configuration not stated)	-2.33% (inactive)
COc1ccc2cc(-c3[nH]ncc3CNCCn3nc(C)cc3C)ccc2c1	-1.3% (inactive)
COc1ccccc1N=C(C)C1=C(O)COC1=O	-1.39% (inactive)
N#Cc1cccc(CN2CCC(=O)N(CCO)CC2)c1	-4.43% (inactive)
O=C(OCCN1CCOCC1)C1(c2ccccc2)CCCCC1	5.6% (inactive)
C=CCn1nc(-c2ccccc2)c2c(C)onc2c1=O	2.27% (inactive)
CCOC(=O)N1CCN(C(=O)c2ccc3c(=O)n(CCc4ccc(OC)c(OC)c4)c(=O)[nH]c3c2)CC1	2.68% (inactive)
N#Cc1cccc(CN2CCC(=O)N([C@H](CO)c3ccccc3)CC2)c1	14.7% (active)
CN(CCc1cnn(C)c1)Cc1cn(C)nc1-c1ccccc1F	-0.61% (inactive)
Cc1cc(NC(=O)CSCC(=O)NC(C)c2ccccc2)no1 (configuration not stated)	-3.94% (inactive)
NS(=O)(=O)c1ccc(-c2ccc(/C=C3\SC(=O)NC3=O)o2)cc1	2.43% (inactive)
Cc1ccc(S(=O)(=O)N2CCCCC2)cc1C(=O)N1CCN(CCO)CC1	12.6% (active)
COc1ccccc1C(=O)N1CCN=C1SCc1cccnc1	0.39% (inactive)

Compound	proliferation
O=C(Nn1c(-c2ccc(Cl)cc2)nc2ccccc2c1=O)c1cccnc1Cl	-0.79% (inactive)
C[n+]1cc(-c2ccccc2)oc1-c1ccccc1	-1.56% (inactive)
O=C(/C=C/Nc1ccccc1)c1cnc(-c2ccccc2)s1	-1.21% (inactive)
Cn1cc(CN2CCC(C(O)CCc3ccccc3)CC2)c(-c2ccccc2F)n1 (configuration not stated)	11.8% (active)
COCCCNC(=O)Cn1c(=O)n(Cc2ccccc2Cl)c(=O)c2cc(OC)c(OC)cc21	-2.84% (inactive)
CCOC(=O)Nc1sc(C(=O)N(C)C)c(C)c1C(=O)OCC	7.91% (active)
COc1cc(N=Cc2c(O)c3ccccc3oc2=O)c(OC)cc1Cl	0.34% (inactive)
Nc1[nH]c(=S)nc2nc(-c3ccccc3)c(-c3ccccc3)nc12	-5.91% (inactive)
CC(=O)CC[C@@H](C)O[C@@H]1OC(C)[C@H](O)CC1O (some centres not stated)	-5.25% (inactive)
Cc1cccc(CN2CCC(n3nccc3NC(=O)c3ccccc3C)CC2)n1	0.34% (inactive)
O=S(=O)(NCc1ccccn1)c1ccc(F)cc1	0.39% (inactive)
O=C(c1ccc2c(c1)N(Cc1ccc(F)cc1)C(=O)c1ccccc1S2(=O)=O)N1CCN(c2ccccn2)CC1	-0.68% (inactive)
CC1(C)C2CC=C(/C=N/NC(=O)c3ccc(Cl)cc3)C1C2 (configuration not stated)	-2.07% (inactive)
Cc1nn(C(C)C(=O)NCCC2=CCCCC2)c(=O)c2nn(-c3ccccc3)c(C)c12 (configuration not stated)	11.7% (active)
C/C(Cl)=C\Cn1c(Nc2cccc(C)c2)nc2c1c(=O)n(C)c(=O)n2C	-1.44% (inactive)
O=C(Nc1cccn(Cc2c(Cl)cccc2Cl)c1=O)c1ccc(Cl)cc1	0.88% (inactive)
Cc1ccc2c(c1)N(C(=O)CCC(=O)NCc1cccnc1)CCO2	1.08% (inactive)
CCCN1C(=O)C(Cc2nc3ccccc3c(=O)n2-c2ccccc2)c2cc(C)ccc21 (configuration not stated)	-2.19% (inactive)
Cc1ccc(C(=O)Nc2ccc(NC(=O)c3cccs3)cc2)c(C)c1	0% (active)
